Where “and” joins values, the source holds several entries; their conditions need not be identical. Equal entries are not always repeated. Inconclusive results are not listed. Where a structure was tested more than once in an assay, its records may differ in their call. Calls of active or inactive are those of the source. Calls come from the whole dose curve; as a rule, active = well fitted inhibition curve with a large enough effect in the repeat runs; inconclusive = weak or mixed curves; inactive = no such curve, though single readings can be large or run the other way.
target: Cytochrome P450 1A2 (Homo sapiens) (UniProt P05177); test: Cytochrome P450 Family 1 Subfamily A Member 2 (CYP1A2) small molecule antagonists: luciferase reporter qHTS assay (AID 1671199); settings: P450-Glo CYP1A2 enzyme, luciferin luminescence, 1 h; series mostly up to 115 µM; activity change, negative = inhibition: at the top concentration; note: nearly all actives have a fitted effect of over 50% in size
Description: National Center for Advancing Translational Sciences [NCATS]
U.S. Environmental Protection Agency [EPA]
National Institutes of Environmental Health Sciences [NIEHS]
National Toxicology Program [NTP]
U.S. Food and Drug Administration [FDA]
Cytochrome P450 (CYP) enzymes are membrane-bound hemeproteins that play a key role in metabolism of drugs and xenobiotics. Evaluation of the effect of chemicals on CYP isozymes is useful to minimize the adverse drug reactions and toxicities in drug development process. Tox21 chemicals were tested for their effect on CYP enzyme activities by using P450-Glo (TM) screening systems (Promega Corporation, Madison, WI). These systems provide a luminescent method containing proluciferin substrates and are converted to luciferin products by CYP isozymes. The luciferin products formed are detected with a luciferin detection reagent, and the amount of light produced is proportional to CYP activity. P450-Glo (TM) CYP1A2 screening system (Catalog. No. V9770) was used to detect the compounds that interfere in CYP1A2 activity. The positive control compound used for CYP1A2 assay is furafylline (Sigma-Aldrich, St. Louis, MO).
Tox21 Assay Protocol Summary:
Two ul of enzyme-substrate mix was dispensed into medium binding white/solid 1536-well plates (Greiner Bio-One North America Inc., Monroe, NC) using a BioRaptr Flying Reagent Dispenser (FRD, Beckman Coulter, Brea, CA). Compounds dissolved in DMSO and positive control (furafyllline) were transferred to the assay plates at 23 nl using a Pintool station (Wako, San Diego, CA). The assay plates were incubated at room temperature for 10 min. Then 2 ul of NADPH regeneration solution was added to each well of the assay plates using an FRD and incubated at room temperature for 1 h. The reaction was stopped by adding 4 ul of detection reagent using an FRD and after 20 min incubation at room temperature the luminescence signal was measured using a ViewLux plate reader (Perkin Elmer, Shelton, CT). Data were expressed as relative luminescence units.
% is set by controls: 0 for no effect and ±100 for the full control effect; potency is the fitted concentration of half-maximal effect.

Chain of Cytochrome P450 1A2 (Homo sapiens) (P05177 whole entry, looked up): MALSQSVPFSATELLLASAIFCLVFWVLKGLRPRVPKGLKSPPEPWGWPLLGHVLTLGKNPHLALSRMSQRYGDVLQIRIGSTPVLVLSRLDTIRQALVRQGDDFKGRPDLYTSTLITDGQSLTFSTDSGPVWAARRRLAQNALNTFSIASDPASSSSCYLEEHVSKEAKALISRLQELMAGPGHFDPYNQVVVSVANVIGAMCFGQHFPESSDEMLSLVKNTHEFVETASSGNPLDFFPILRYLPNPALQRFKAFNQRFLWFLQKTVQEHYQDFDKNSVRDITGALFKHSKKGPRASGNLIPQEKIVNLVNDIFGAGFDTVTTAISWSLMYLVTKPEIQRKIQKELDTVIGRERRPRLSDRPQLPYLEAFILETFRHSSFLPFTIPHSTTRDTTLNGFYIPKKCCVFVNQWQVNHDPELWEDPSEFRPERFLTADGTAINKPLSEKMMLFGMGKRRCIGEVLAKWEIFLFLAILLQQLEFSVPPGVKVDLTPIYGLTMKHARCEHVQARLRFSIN

Row | SMILES | Potency | activity change, negative = inhibition
1 | ClCCOCCCl | inactive | 
2 | COP(=S)(OC)SCN1C(=O)c2ccccc2C1=O | 10.1 µM (active) and 10 µM (active) and 6.92 µM (active) | 
3 | O=[N+]([O-])c1ccc(Cl)cc1 | inactive | 
4 | CNC(=O)O/N=C/C(C)(C)SC | inactive | 
5 | CC(C)CCCCCCOC(=O)c1ccccc1C(=O)OCCCCCCC(C)C | 63.2 µM (active) | 
6 | COC(C)(C)CCCC(C)C/C=C/C(C)=C/C(=O)OC(C)C (stereo not given) |  | -25.5% [at 53 µM] (inactive)
7 | CN(C)CCC#N |  | 2.56% (inactive)
8 | CN(C)NC(=O)CCC(=O)O | inactive | 
9 | CNC(=O)O/N=C(\SC)C(=O)N(C)C |  | -19.6% (inactive)
10 | N#CN=C(N)N | inactive | 
11 | C[C@H]1C(=O)O[C@@H]2CCN3CC=C(COC(=O)[C@](C)(O)[C@]1(C)O)[C@H]23 | inactive | 
12 | O=C/C=C/c1ccccc1 | inactive and 39.9 µM (active) | 
13 | Nc1ccc([As](=O)(O)O)cc1 | inactive | 
14 | Cc1ccc(O)c(C)c1 | 70 µM (active) and 29.5 µM (active) | 
15 | CCCCCCCCCCCCCCCCCC(=O)O | 2.5 µM (active) and inactive | 
16 | Cl/C=C/Cl |  | -13% (inactive)
17 | CNc1cnn(-c2cccc(C(F)(F)F)c2)c(=O)c1Cl | 5.44 µM (active) and 10 µM (active) | 
18 | Cc1cccc(C)c1N |  | -25.2% (inactive)
19 | C=C(C)C(=O)OCC(CC)CCCC (stereo not given) |  | -10.5% (inactive)
20 | CN(C)C(=O)C(c1ccccc1)c1ccccc1 |  | -23% (inactive)

Row | SMILES | Potency | activity change, negative = inhibition
21 | [N-]=[N+]=CC(=O)OC[C@H](N)C(=O)O |  | 11.8% [at 53 µM] (inactive)
22 | CC[N+](=O)[O-] | inactive | 
23 | O=C(O)CCCc1ccc(N(CCCl)CCCl)cc1 | inactive | 
24 | CNCC(O)c1ccc(O)cc1 (stereo not given) | inactive | 
25 | CNC(=O)Oc1cccc2ccccc12 | 3.14 µM (active) and 8.94 µM (active) | 
26 | C[C@]12CC[C@H](O)CC1=CC[C@@H]1[C@@H]2CC[C@]2(C)C(=O)CC[C@@H]12 | inactive | 
27 | c1ccc2c(c1)CCCC2 |  | -11.5% (inactive)
28 | COc1nc(NC(C)C)nc(NC(C)C)n1 | 31.8 µM (active) and 28.3 µM (active) | 
29 | Nc1nc(N)nc(NC2CC2)n1 |  | 4.7% [at 53 µM] (inactive)
30 | Cc1cccc(C)c1NC(=O)CN1CCCC1=O | inactive | 
31 | Clc1cnc(Oc2ccc(Oc3ncc(Cl)cc3Cl)cc2)c(Cl)c1 | 24.9 µM (active) and inactive | 
32 | CCSC(=O)N1CCCCCC1 |  | -14.1% (inactive)
33 | Cc1cccc(N)c1 | 31.8 µM (active) and inactive and 31.7 µM (active) | 
34 | Cc1ccc(N=C=O)cc1N=C=O | 36.5 µM (active) and 35.5 µM (active) | 
35 | N#Cc1cccc(C#N)c1 | inactive | 
36 | CC(=O)C1CCOC1=O (stereo not given) |  | 5.44% [at 53 µM] (inactive)
37 | C/C=C/c1ccc2c(c1)OCO2 | 39.9 µM (active) | 
38 | COc1cc(-c2ccc(N)c(OC)c2)ccc1N | 1.79 µM (active) [middle of 4 runs] | 
39 | CC(=O)/C=C/c1ccccc1 | 31.7 µM (active) and 39.9 µM (active) | 
40 | Cc1cc(Cl)ccc1OC(C)C(=O)O (stereo not given) |  | -1.06% (inactive)

From PubChem BioAssay (Tox21)
